This note sets out measurements from PubChem BioAssay (NCI).

Structures are written as SMILES. About 83,000 compounds went through this panel and 20% of them were active in at least one assay; those are over-represented in the sample as a whole.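 Interpretation: 100, growth as untreated; towards 0, rising growth inhibition; 0, no net growth; 0 to -100, cell death. Compounds scoring below 10 were considered active.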 Values without a mark were called inactive. Activity calls are given as the source filed them.

Holding throughout (assay): NCI-60 one-dose screen, 48 h (100 = growth as untreated, 0 = no growth, -100 = all killed)
Holding throughout (details): 10 µM unless noted

Assay [1] has as its system SR leukemia.
Assay [2] deals with RPMI-8226 leukemia.
The subject of assay [3] is OVCAR-8 ovarian.
For assay [4], the system named is OVCAR-5 ovarian.
Assay [5] concerns OVCAR-4 ovarian.
The test system of assay [6] is SK-OV-3 ovarian.
Assay [7] relates to IGROV1 ovarian.
Assay [8] has as its system OVCAR-3 ovarian.
Assay [9] deals with HS 578T breast.
The test system of assay [10] is NCI/ADR-RES ovarian.
For assay [11], the system named is T-47D breast.
Assay [12] deals with BT-549 breast.
The test system of assay [13] is MDA-MB-435 melanoma.
Assay [14] has as its system SW-620 colon.
The subject of assay [15] is MCF7 breast.
Assay [16] has as its system HCT-116 colon.
Assay [17] has as its system HCC-2998 colon.
Assay [18] concerns KM12 colon.

`CC1(C)CC(=O)C2=C(C1)N(c1ccc(F)cc1F)C(N)=C(C#N)C2c1cc(Br)ccc1F` (configuration not stated): the growth in assay [1] is 31%; in assay [2] it was 80.6%; in [3], 86.7%; in [4], 107%; in assay [5] it was 83.1%; in assay [6], 131%. In addition, the growth in assay [7] is 94.3%; in assay [8], 99.7%; in [9] it was 105%; in assay [10], 85.7%; in assay [11], 110%; in [12] it was 106%. Further, the growth in assay [13] was 101%; in assay [14], 89.6%; in assay [15], 95%; in assay [16], 80.9%; in assay [17], 107%; in [18], 88.7%.
Take `C#CCNC(=O)c1cccc2c1cc(C)n2-c1nc2c(c(NCc3ccccc3)n1)CCCC2`: the growth was 6.53% (active) in assay [1]; 0.445% (active) in assay [2]; 12.8% in [3]; 8.62% (active) in assay [4]; -11.8% (active) in assay [5]; 2.45% (active) in assay [6]. Also, the growth was -21.7% (active) in assay [7]; -61.2% (active) in [8]; 8.06% (active) in assay [9]; 1.28% (active) in assay [10]; -11.6% (active) in assay [11]; -38.7% (active) in assay [12]. Besides, the growth in assay [13] was -61.3% (active); in assay [14], -4.61% (active); in assay [15], -0.959% (active); in [16], -41.5% (active); in assay [17], -84.2% (active); in [18], -43.6% (active).
In the case of `O=C(C[n+]1cccc2ccccc21)c1ccc(O)c(O)c1`, the growth was 7.71% (active) in assay [1]; 17.4% in [2]; 49.2% in assay [3]; 88% in assay [4]; 55.1% in assay [5]; 120% in assay [6]. The growth was 48.5% in assay [7]; 35.7% in assay [8]; 90.6% in assay [9]; 75.4% in assay [10]; 42% in assay [11]; 65.7% in assay [12]. Also, the growth in assay [13] is 88.1%; in assay [14], 23.8%; in [15] it was 21.8%; in [16], 5.16% (active); in [17], 90.4%; in [18] it was 100%.
In the case of `COc1ccc(/C=C2\Oc3cc(OCCCCCN4CCCCC4)ccc3C2=O)cc1OC`, the growth in [1] was -26.1% (active); in [2], 76.1%; in [3], 83.3%; in assay [4], 95.9%; in [5], 48.1%; in [6] it was 104%. In addition, the growth in assay [7] was 94.3%; in [8], 82.8%; in assay [9] it was 93.8%; in assay [10], 84%; in assay [11], 72.4%; in assay [12], 69.4%. Moreover, the growth in assay [13] was 99.2%; in assay [14], -61.3% (active); in [15] it was 70.9%; in [16] it was -51.2% (active); in [17] it was 94.7%; in [18] it was 80.4%.
With `COc1ccc(/C=C/c2nc(Nc3cccc(NC(C)=O)c3)c3ccccc3n2)cc1`, the growth in assay [1] was 64.7%; in assay [2], 89.3%; in [3], 84.5%; in assay [4], 86.8%; in assay [5] it was 104%; in [6] it was 99.5%. Also, the growth was 99.7% in assay [7]; 97.7% in assay [8]; 89.1% in assay [9]; 90% in assay [10]; 70% in assay [11]; 92.1% in assay [12]. Besides, the growth in [13] was 85.2%; in assay [14], 92.1%; in assay [15] it was 49.9%; in [16], 81.3%; in [17], 88.4%; in [18] it was 83.2%.
Regarding `COc1cc(/C(C)=C(\c2ccc(Cl)cc2)c2ccc(OCCN(C)C)cc2)ccc1F`, the growth in [1] is 0.487% (active); in assay [2], 12.2%; in [3] it was 73.9%; in assay [4] it was 75.3%; in assay [5] it was 45.9%; in assay [6] it was 111%. Moreover, the growth was 35.3% in [7]; 59.4% in assay [8]; 71.7% in assay [9]; 69.4% in assay [10]; 61.2% in assay [11]; 76.2% in assay [12]. The growth was 39.6% in assay [13]; 49.8% in assay [14]; 31.7% in [15]; 46.8% in [16]; 25.1% in [17]; 44% in assay [18].
For the compound `COc1ccc(C(=O)C2C(C#N)C(C#N)C3C=Cc4ccccc4N32)cc1` (configuration not stated), the growth in assay [1] is 21.3%; in [2], 29.9%; in [3], 27.6%; in assay [4], 31.4%; in assay [5] it was 46.4%; in assay [6] it was 55.2%. Also, the growth in [7] is 23.2%; in assay [8], -11.9% (active); in assay [9] it was 14.4%; in assay [10], -7.8% (active); in assay [11], 42.5%; in assay [12], 63.9%. For the same compound, the growth in [13] is -47.8% (active); in assay [14], 26.5%; in assay [15], 9.25% (active); in [16] it was 15.9%; in assay [17] it was 33.6%; in assay [18] it was 6.36% (active).
For the compound `N#Cc1c(NCc2ccccc2I)sc2c1CCCCC2`, the growth in [1] is 93.8%; in assay [2], 91.9%; in assay [3], 88.8%; in [4] it was 96.3%; in assay [5], 90%; in [6], 97.8%. Moreover, the growth in assay [7] is 71.9%; in [8] it was 104%; in assay [9] it was 93.3%; in [10], 89.7%; in assay [11], 73.3%; in assay [12], 102%. Besides, the growth in assay [13] was 99.9%; in assay [14], 97.2%; in [15] it was 80%; in assay [16] it was 90.3%; in [17] it was 113%; in [18], 96.6%.
For `CCCCCOc1ccc(/C=N/Nc2cc(C)nc3ccc(Cl)cc23)cc1`, the growth in assay [1] was -21.9% (active); in assay [2] it was -23.1% (active); in [3], -43.1% (active); in assay [4] it was 93.7%; in assay [5], -14.1% (active); in assay [6] it was 90.4%. In addition, the growth is -76.8% (active) in [7]; -79.4% (active) in assay [8]; 51.3% in assay [9]; 53.5% in assay [10]; 68.6% in assay [11]; 103% in assay [12]. In addition, the growth is -75.6% (active) in assay [13]; -73.8% (active) in assay [14]; -73.6% (active) in assay [15]; -64.5% (active) in assay [16]; -67.7% (active) in assay [17]; -84.6% (active) in [18].
